# Test results from the supplement of paper PMC5499739.
# Over roughly 16,000 sequences, “Z-score” has its median near -0.37; the highest 2% begin near 3.1. The entries come from a sample that favours the highest values as a whole.
# Tested on: RBM10 RRM1-ZnF-RRM2 (GST-tagged construct)
# Assay: RNAcompete 7-mer binding Z-score; higher = stronger binding preference
# Method: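 RNAcompete: 20 pmol GST-tagged RBM10 RNA-binding constructs were incubated with a designed RNA pool of about 241,000 sequences up to 41 nt (1.5 nmol) on glutathione beads for 30 min at 4 °C and washed. Bound RNAs were identified by microarray hybridisation. Each RNA 7-mer is scored by a one-sided Z-score of its enrichment, computed over probes that contain the 7-mer within longer pool sequences.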
row,Sequence,RNAcompete 7-mer binding Z-score
1,UAGAAGG,3.2
2,GGAUCGC,0.538
3,UAGGGAU,2.48
4,GGGUGGG,4.11
5,GGUGGAU,2.46
6,UUGGGAU,1.9
7,AGCGGGA,3.24
8,GUUGCAU,-0.227
9,CAGGGGU,2.91
10,CUGGGGA,1.32
11,UGAUUCC,-0.668
12,UAUGUCC,-0.785
13,UCAUAUC,-0.613
14,AGGAGGU,2.71
15,CCGGGGG,1.4
16,UGUGGGU,2.9
17,CGGUGAG,1.64
18,AGGGUUG,3.34
19,GGGGGUU,3.29
20,AUGCGCG,-0.0889
21,GGGGGUC,2.06
22,CGGGGGA,2.53
23,AGGGAUG,4.22
24,CCGCUAC,-0.868

row,Sequence,RNAcompete 7-mer binding Z-score
1,CGUAAGG,0.844
2,AAGGGGC,3.1
3,AAAGGCU,0.796
4,UCCCGUU,-0.799
5,AGGGAUA,4.38
6,GAAUGGA,3.56
7,AGCGCGC,-0.282
8,AAUAUGG,1.27
9,AGAACAU,-0.398
10,AGGGAUU,2.37
11,AGAUAAG,0.989
12,AUGUAAC,-0.147
13,GGUAUGU,1.33
14,GUGGAAG,3.47
15,CACGGGG,2.77
16,UUUAGGG,1.51
17,UCGGGUG,1.96
18,UACUUUA,-0.948
19,UAUUGCG,-0.278
20,GCGGUGA,1.39
21,ACGUUUC,-0.912
22,GUAAGGC,2.12
23,UUGGGUC,1.03
24,GGCGGGC,1.97

row,Sequence,RNAcompete 7-mer binding Z-score
1,GGGAUGA,3.59
2,GCGGGGU,3.77
3,GAAGGCG,2.66
4,GUAAAAA,0.253
5,CUAGACA,-0.621
6,AAAAUGG,2.68
7,AUGGGCG,3
8,CCAAGGG,1.05
9,GUCCAAA,-0.424
10,GCGGGAA,2.5
11,GAUACUG,-0.118
12,UGAGGCA,1.31
13,CUCGGGA,0.228
14,UGUUGUU,-0.286
15,GGGAUAC,2.71
16,GGGUGAA,3.66
17,ACAGUUC,-0.672
18,AUUGUGA,0.108
19,GAGGGUA,4.4
20,UUAGGGU,3.02
21,GGUGGAG,3.9
22,GAAUGGC,1.68
23,UGGAGGU,3.02
24,GUUGCCG,-0.216

row,Sequence,RNAcompete 7-mer binding Z-score
1,UUAGAGG,1.24
2,UGCUGCG,-0.34
3,UGACGCA,-0.107
4,CUAAGGG,1.35
5,UUGGGGG,3.03
6,UCGGGUA,1.57
7,AGGGGGU,3.03
8,UGAAGAU,-0.00877
9,AAAAAGG,2.19
10,GUAGAGG,4.02
11,CUCACAG,-0.351
12,UGGUGGC,1.72
13,AGUAGGA,3.08
14,UCAUUCU,-0.752
15,AAGGUUU,2.37
16,AGUAUAU,-0.351
17,AGGGGAG,2.52
18,UAGGGGC,2.34
19,UGGUGAA,1.22
20,GUUACUC,-0.581
21,ACUUCUU,-0.952
22,CUGGGAG,1.4
23,UAUGAAC,-0.195
24,GUGGCGC,1.46

row,Sequence,RNAcompete 7-mer binding Z-score
1,GUUAACU,-0.398
2,CGGGGUC,1.9
3,GUUGGGA,3.05
4,CCAGGGA,1.51
5,GUGGGCC,1.58
6,GAAAAUG,1.46
7,CCCACCC,-0.337
8,CAUUUCU,-0.872
9,CGAGGGC,1.41
10,ACAUGGA,1.76
11,UGAUUAA,-0.118
12,GCGGAGG,3.25
13,AACAGGG,3.73
14,UCGUGCG,-0.027
15,GGUAGGA,3.37
16,GUCGCGU,-0.0124
17,CUCCGUC,-0.894
18,GUAUUGA,-0.107
19,AGAGGGU,2.21
20,GUGGGUU,2.54
21,UGAUGGU,1.26
22,UGGGAUG,3.22
23,UGUAGGA,1.9
24,GCGGGUA,2.5

row,Sequence,RNAcompete 7-mer binding Z-score
1,CGUGCGA,-0.209
2,UUGGGGU,2.84
3,CGGGAUG,2.31
4,CGACGGG,2.14
5,AAAGCCU,-0.734
6,GGAGGUA,3.82
7,UGGUGGA,2.74
8,AUGAGGC,1.35
9,CUGUGUA,-0.417
10,CGGGGUG,3.36
11,GGCUAAA,0.661
12,GGUGGUC,2.11
13,CGUGGGC,2.21
14,GGGAGCG,3.23
15,GACGGGA,2.3
16,UGCAACC,-0.504
17,UGAGGGA,4.05
18,AUAAUCU,-0.65
19,CAAGUGA,0.228
20,AUGGGUG,3.74
21,UGGUAGG,3.16
22,GGGGGAU,2.89
23,GGCGGGA,3.23
24,GUUCACG,-0.355

row,Sequence,RNAcompete 7-mer binding Z-score
1,CCCCAAU,-0.755
2,GGGAACA,3.06
3,GCAUUUA,-0.661
4,GGGGAUC,2.27
5,AUAAUGG,1.84
6,GUAUGGG,4.06
7,UGGGGGG,3.39
8,CGUGGGG,3.57
9,ACGGGUG,3.24
10,UCCCCAA,-0.639
11,UAGUGAC,0.21
12,GUAAGUC,-0.0743
13,CUGAGGG,1.53
14,AGGUUUC,0.184
15,GCGGGGG,3.51
16,GUUAUCU,-0.395
17,GGGAGCC,0.891
18,AAAAAUU,-0.435
19,GGAUAGC,2.07
20,UGUGGUA,0.833
21,AGCAACG,0.359
22,GAAGUCG,0.428
23,CUCCGAC,-0.664
24,GAAUAGG,3.18

row,Sequence,RNAcompete 7-mer binding Z-score
1,ACAAUCU,-0.795
2,GAUGGGC,2.09
3,UAAUACA,-0.391
4,AUCGAGA,0.352
5,UGAGGGU,3.92
6,AGAAUGG,3.51
7,UCAAUUC,-0.752
8,AAGAGGU,1.66
9,UGGGGAG,3.37
10,UUGUCAA,-0.741
11,UUGGAAU,0.57
12,GGGAGGU,3.39
13,GACUGUG,-0.198
14,CCAUUUU,-1.08
15,CGGAUCA,0.578
16,GGGUACU,2.05
17,AAAGGGA,4.13
